{"source": "PubChem BioAssay (NCATS)", "note": "Unmarked numbers belong to inactive results. Inconclusive results are not listed. Activity calls are given as the source filed them. Calls follow the shape of the dose curve; as a rule, active = well fitted curve in the direction sought with a large enough effect; inconclusive = small, poorly fitted or top-dose-only effect, or another doubt; inactive = no such curve, though single readings can be large; an effect the other way counts as inactive or inconclusive."}
{"tested_on": "not listed separately", "assay": "Viability counterscreen for agonist of constitutive androstane receptor (CAR) against the NCATS DSHEA and TCM libraries (AID 1794838); also: 0% is about no effect", "conditions": "HepG2 cell viability counterscreen, CAR agonist assay, co-treated with 0.75 µM CAR antagonist; series mostly up to 40 µM; activity change, negative = cytotoxicity: at the top concentration", "how_it_was_run": "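HepG2-CYP2B6-hCAR cells (2,500/well) treated 24 h at 37C with compounds plus 0.75 uM PK11195; viability read by CellTiter-Fluor fluorescence, Ex/Em 405/540 nm.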"}
{"smiles": "COc1ccc2ccc(=O)oc2c1", "activity change, negative = cytotoxicity": "15.9% [at 68.2 µM]"}
{"smiles": "O=C(/C=C/c1ccc(O)c(O)c1)OC(Cc1ccc(O)c(O)c1)C(=O)O", "note": "(stereo unspecified)", "activity change, negative = cytotoxicity": "11.4%"}
{"smiles": "COC(=O)C1=CO[C@@H](C)[C@H]2CN3CCc4c([nH]c5ccccc45)[C@@H]3C[C@H]12", "activity change, negative = cytotoxicity": "-177%"}
{"smiles": "C=C(C)[C@H]1CC=C(C)C(=O)C1", "activity change, negative = cytotoxicity": "7.08%"}
{"smiles": "C=C[C@](C)(O)CCC=C(C)C", "activity change, negative = cytotoxicity": "26.2%"}
{"smiles": "O=c1cc(-c2ccc(O)cc2)oc2cc(O[C@H]3OC(CO)C(O)C(O)C3O)cc(O)c12", "note": "(stereo partly specified)", "activity change, negative = cytotoxicity": "1.07%"}
{"biological_target": "Nuclear receptor subfamily 1 group I member 3 (Homo sapiens) (UniProt Q14994)", "sequence (Q14994 whole entry, looked up)": "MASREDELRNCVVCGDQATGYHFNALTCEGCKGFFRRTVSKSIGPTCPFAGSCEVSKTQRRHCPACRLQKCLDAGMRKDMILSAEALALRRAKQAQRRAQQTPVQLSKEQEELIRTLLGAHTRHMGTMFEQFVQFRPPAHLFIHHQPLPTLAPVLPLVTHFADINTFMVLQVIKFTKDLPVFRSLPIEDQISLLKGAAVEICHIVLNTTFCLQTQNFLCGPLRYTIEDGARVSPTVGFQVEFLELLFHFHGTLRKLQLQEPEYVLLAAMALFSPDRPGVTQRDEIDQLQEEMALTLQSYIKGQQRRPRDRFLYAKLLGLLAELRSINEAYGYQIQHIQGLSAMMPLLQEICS", "assay": "Primary qHTS for agonist of constitutive androstane receptor (CAR) against the NCATS DSHEA and TCM libraries (AID 1794839);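 also: HepG2 cells expressing human CAR with a CYP2B6 reporter plus PK11195 antagonist; 0% is about no effect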", "conditions": "CAR agonist reporter cells, qHTS luminescence, CAR antagonist co-added at 0.75 µM; series mostly up to 40 µM; activation: at the top concentration", "how_it_was_run": "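HepG2-CYP2B6-hCAR cells, 2,500/well, attached 5 h, then dosed with 0.75 µM PK11195 (final) for 24 h at 37 °C. Luciferase luminescence read (ONE-Glo); CellTiter-Fluor viability (Ex/Em 405/540 nm) in same wells; CITCO positive control.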"}
{"smiles": "COc1ccc2ccc(=O)oc2c1", "activation": "-5.22% [at 68.2 µM]"}
{"smiles": "O=C(/C=C/c1ccc(O)c(O)c1)OC(Cc1ccc(O)c(O)c1)C(=O)O", "note": "(stereo unspecified)", "activation": "-6.88%"}
{"smiles": "O=c1ccc2ccc(O)cc2o1", "activation": "12%"}
{"smiles": "C=C(C)[C@H]1CC=C(C)C(=O)C1", "activation": "-15.2%"}
{"smiles": "C=C[C@](C)(O)CCC=C(C)C", "activation": "13.8%"}
{"tested_on": "not listed separately", "assay": "HepG2 viability counterscreen (readout 2: ATP content) against the NCATS DSHEA and TCM libraries (AID 1794840); also: 0% is about no effect", "conditions": "ATP content luminescence; series mostly up to 27.3 µM; activity change, negative = cytotoxic: at the top concentration", "how_it_was_run": "(§1)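 HepG2 cells, 1,000/well, attached ~4 h, then exposed ~24 h at 37C to substances. Protease activity read by fluorescence of 25 uM GF-AFC (Ex/Em 380/510 nm) after 30 min; ATP then by CellTiter-Glo luminescence.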"}
{"smiles": "COc1ccc2ccc(=O)oc2c1", "activity change, negative = cytotoxic": "-3.99% [at 46.6 µM]"}
{"smiles": "NC(Cc1c[nH]c2ccccc12)C(=O)O", "note": "(stereo unspecified)", "activity change, negative = cytotoxic": "-1.6%"}
{"smiles": "O=C(/C=C/c1ccc(O)c(O)c1)OC(Cc1ccc(O)c(O)c1)C(=O)O", "note": "(stereo unspecified)", "activity change, negative = cytotoxic": "3.47%"}
{"smiles": "O=c1ccc2ccc(O)cc2o1", "activity change, negative = cytotoxic": "4.16%"}
{"smiles": "COC(=O)C1=CO[C@@H](C)[C@H]2CN3CCc4c([nH]c5ccccc45)[C@@H]3C[C@H]12", "activity change, negative = cytotoxic": "5.06%"}
{"smiles": "C=C(C)[C@H]1CC=C(C)C(=O)C1", "activity change, negative = cytotoxic": "5.53%"}
{"smiles": "C=C[C@](C)(O)CCC=C(C)C", "activity change, negative = cytotoxic": "-5.23%"}
{"smiles": "O=c1cc(-c2ccc(O)cc2)oc2cc(O[C@H]3OC(CO)C(O)C(O)C3O)cc(O)c12", "note": "(stereo partly specified)", "activity change, negative = cytotoxic": "-9.46%"}
{"tested_on": "not listed separately", "assay": "HepG2 viability counterscreen (readout 1: protease activity) against the NCATS DSHEA and TCM libraries (AID 1794841);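 also: cells exposed to compounds for about 24 h before the protease read; 0% is about no effect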", "conditions": "qHTS concentration series; series mostly up to 27.3 µM; activity change, negative = inhibition: at the top concentration", "how_it_was_run": "as §1"}
{"smiles": "COc1ccc2ccc(=O)oc2c1", "activity change, negative = inhibition": "-23.1% [at 46.6 µM]"}
{"smiles": "NC(Cc1c[nH]c2ccccc12)C(=O)O", "note": "(stereo unspecified)", "activity change, negative = inhibition": "14.8%"}
{"smiles": "O=C(/C=C/c1ccc(O)c(O)c1)OC(Cc1ccc(O)c(O)c1)C(=O)O", "note": "(stereo unspecified)", "activity change, negative = inhibition": "-5.1%"}
{"smiles": "O=c1ccc2ccc(O)cc2o1", "activity change, negative = inhibition": "-19.5%"}
{"smiles": "COC(=O)C1=CO[C@@H](C)[C@H]2CN3CCc4c([nH]c5ccccc45)[C@@H]3C[C@H]12", "activity change, negative = inhibition": "-18.5%"}
{"smiles": "C=C(C)[C@H]1CC=C(C)C(=O)C1", "activity change, negative = inhibition": "3.81%"}
{"smiles": "C=C[C@](C)(O)CCC=C(C)C", "activity change, negative = inhibition": "-21.6%"}
{"smiles": "O=c1cc(-c2ccc(O)cc2)oc2cc(O[C@H]3OC(CO)C(O)C(O)C3O)cc(O)c12", "note": "(stereo partly specified)", "activity change, negative = inhibition": "-6.06%"}
{"biological_target": "Glutathione peroxidase 1 (Homo sapiens) (UniProt P07203)", "sequence (P07203 whole entry, looked up)": "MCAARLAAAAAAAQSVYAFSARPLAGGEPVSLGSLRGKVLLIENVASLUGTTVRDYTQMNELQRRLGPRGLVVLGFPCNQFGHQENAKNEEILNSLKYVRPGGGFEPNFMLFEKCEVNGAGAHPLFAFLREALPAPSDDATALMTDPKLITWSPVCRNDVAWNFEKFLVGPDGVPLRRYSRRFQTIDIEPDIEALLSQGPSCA", "assay": "Primary qHTS Assay for Inhibitors of Recombinant Selenoprotein Glutathione Peroxidase 1 (GPX1) (AID 1845191); also: nearly all actives have a fitted effect of over 65% in size; as to activity, negative = inhibition: % is scaled to controls: 0 for no effect and ±100 for the full control effect", "conditions": "recombinant GPX1, GR-coupled NADPH fluorescence, 15 min; series mostly up to 48.8 µM; activity, negative = inhibition: at the top concentration", "how_it_was_run": "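GPX1 10 nM, GR 100 nM, GSH 1 mM, NADPH 0.5 mM, CHP 0.5 mM (final). 30-min cpd preincubation, RT. Ex340/Em450 read t=0, t=15 min.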", "units": {"activity, negative = inhibition": "%"}}
{"smiles": "C[N+](C)(C)CC(O)CC(=O)O", "note": "(stereo unspecified)", "outcome": "inactive"}
{"smiles": "COc1cc2c(cc1OC)C1Cc3ccc(OC)c(OC)c3CN1CC2", "note": "(stereo unspecified)", "activity, negative = inhibition": 4.82}
{"smiles": "Oc1ccc2c(c1)OCC1(O)Cc3cc(O)c(O)cc3C21", "note": "(stereo unspecified)", "outcome": "inactive"}
{"smiles": "CN1C(CC(=O)c2ccccc2)CCCC1CC(O)c1ccccc1", "note": "(stereo unspecified)", "activity, negative = inhibition": -13.4}
{"smiles": "CC12CC[C@@H]3c4ccc(OS(=O)(=O)O)cc4CC[C@H]3C1CCC2=O", "note": "(stereo partly specified)", "outcome": "inactive"}
{"smiles": "CC(C)(S)[C@H](N)C(=O)O", "outcome": "inactive [at 4.49 µM]"}
{"smiles": "CC1(C)SC2C(NC(=O)Cc3ccccc3)C(=O)N2C1C(=O)O", "note": "(stereo unspecified)", "activity, negative = inhibition": -5.63}
{"smiles": "CN(C)CC/C=C1\\c2ccccc2CSc2ccccc21", "outcome": "inactive"}
{"smiles": "C=C(NC(=O)C(=C)NC(=O)c1csc(C2=NC3c4csc(n4)C4NC(=O)c5csc(n5)C(C(C)(O)C(C)O)NC(=O)C5CSC(=N5)C(=CC)NC(=O)C(C(C)O)NC(=O)c5csc(n5)C3(CC2)NC(=O)C(C)NC(=O)C(=C)NC(=O)C(C)NC(=O)C(C(C)CC)NC2C=Cc3c(C(C)O)cc(nc3C2O)C(=O)OC4C)n1)C(N)=O", "note": "(stereo unspecified)", "activity, negative = inhibition": -8.02}
{"smiles": "C#C[C@]1(O)CCC2C3CCC4=C(CCC(=O)C4)C3CC[C@@]21C", "note": "(stereo partly specified)", "activity, negative = inhibition": -24.1}
{"smiles": "C[C@@H]1CCC[C@H](C)N1NC(=O)c1ccc(Cl)c(S(N)(=O)=O)c1", "activity, negative = inhibition": 4.15}
{"smiles": "CC(C)N1CCN(c2ccc(OC[C@@H]3CO[C@@](Cn4cncn4)(c4ccc(Cl)cc4Cl)O3)cc2)CC1", "activity, negative = inhibition": 3.67}
{"biological_target": "Phospholipid hydroperoxide glutathione peroxidase GPX4 (Homo sapiens) (UniProt P36969)", "sequence (P36969 whole entry, looked up)": "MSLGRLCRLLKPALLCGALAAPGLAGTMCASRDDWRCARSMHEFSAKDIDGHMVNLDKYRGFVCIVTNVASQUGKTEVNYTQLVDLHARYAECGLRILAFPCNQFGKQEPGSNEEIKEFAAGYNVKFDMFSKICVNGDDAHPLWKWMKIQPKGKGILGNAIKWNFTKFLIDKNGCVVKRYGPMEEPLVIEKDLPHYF", "assay": "Primary qHTS Assay for Inhibitors of Recombinant Selenoprotein Glutathione Peroxidase 4 (GPX4) (AID 1845192); also: nearly all actives have a fitted effect of over 65% in size; as to activity change, negative = inhibition: % is scaled to controls: 0 for no effect and ±100 for the full control effect", "conditions": "recombinant GPX4, GR-coupled NADPH fluorescence, 15 min; series mostly up to 50 µM; activity change, negative = inhibition: at the top concentration", "how_it_was_run": "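qHTS, GR-coupled: GPX4 200 nM + cpd 30 min RT → GSH 1 mM, NADPH 0.5 mM, GR 100 nM → CHP 0.5 mM start; fluor 340/450 at t0 and t15 min; no-enzyme wells as control.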", "units": {"activity change, negative = inhibition": "%"}}
{"smiles": "C[N+](C)(C)CC(O)CC(=O)O", "note": "(stereo unspecified)", "activity change, negative = inhibition": 0.0033}
{"smiles": "O=C(Cc1cccs1)NC1C(=O)N2C(C(=O)[O-])=C(C[n+]3ccccc3)CSC12", "note": "(stereo unspecified)", "activity change, negative = inhibition": -22.6}
{"smiles": "CN1C(CC(=O)c2ccccc2)CCCC1CC(O)c1ccccc1", "note": "(stereo unspecified)", "activity change, negative = inhibition": -19}
{"smiles": "CC12CC[C@@H]3c4ccc(OS(=O)(=O)O)cc4CC[C@H]3C1CCC2=O", "note": "(stereo partly specified)", "outcome": "inactive"}
{"smiles": "CC(C)(S)[C@H](N)C(=O)O", "outcome": "inactive [at 4.52 µM]"}
{"smiles": "CC1(C)SC2C(NC(=O)Cc3ccccc3)C(=O)N2C1C(=O)O", "note": "(stereo unspecified)", "activity change, negative = inhibition": -9.85}
{"smiles": "CN(C)CC/C=C1\\c2ccccc2CSc2ccccc21", "outcome": "inactive"}
{"smiles": "C[C@@H]1CCC[C@H](C)N1NC(=O)c1ccc(Cl)c(S(N)(=O)=O)c1", "outcome": "inactive"}
{"smiles": "CC(C)N1CCN(c2ccc(OC[C@@H]3CO[C@@](Cn4cncn4)(c4ccc(Cl)cc4Cl)O3)cc2)CC1", "activity change, negative = inhibition": 2.69}
{"biological_target": "Cytochrome P450 3A4 (Homo sapiens) (UniProt P08684)", "sequence (P08684 whole entry, looked up)": "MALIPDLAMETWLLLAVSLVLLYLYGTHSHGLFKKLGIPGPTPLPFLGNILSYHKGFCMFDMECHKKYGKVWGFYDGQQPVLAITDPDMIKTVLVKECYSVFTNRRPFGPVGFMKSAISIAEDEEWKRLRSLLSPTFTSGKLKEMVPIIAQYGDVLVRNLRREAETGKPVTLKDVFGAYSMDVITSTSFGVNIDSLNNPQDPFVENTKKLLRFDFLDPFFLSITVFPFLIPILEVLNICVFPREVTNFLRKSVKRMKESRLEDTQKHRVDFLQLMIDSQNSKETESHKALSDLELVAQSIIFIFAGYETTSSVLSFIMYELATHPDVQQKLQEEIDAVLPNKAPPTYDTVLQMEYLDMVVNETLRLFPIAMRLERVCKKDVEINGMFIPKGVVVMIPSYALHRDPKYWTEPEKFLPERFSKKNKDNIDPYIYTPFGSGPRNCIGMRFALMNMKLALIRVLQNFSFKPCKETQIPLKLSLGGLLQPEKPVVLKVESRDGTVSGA", "assay": "qHTS for inhibitors of CYP3A4 against the NCATS DSHEA and TCM libraries (AID 1919971);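 also: % is scaled to controls: 0 for no effect and ±100 for the full control effect; inhibition lowers luminescence from luciferin made by CYP3A4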", "conditions": "recombinant CYP3A4 enzyme activity, luminescence qHTS; series mostly up to 34.1 µM; activity change, negative = inhibition: at the top concentration", "how_it_was_run": "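Concentration-response screening with isoform-matched pro-luciferin substrates. The CYP reaction was initiated by NADPH regenerating solution and ran 30-45 min in darkness at room temperature.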"}
{"smiles": "COc1ccc2ccc(=O)oc2c1", "activity change, negative = inhibition": "10.6% [at 58.3 µM]"}
{"smiles": "NC(Cc1c[nH]c2ccccc12)C(=O)O", "note": "(stereo unspecified)", "activity change, negative = inhibition": "-30%"}
{"smiles": "O=C(/C=C/c1ccc(O)c(O)c1)OC(Cc1ccc(O)c(O)c1)C(=O)O", "note": "(stereo unspecified)", "activity change, negative = inhibition": "-11.3%"}
{"smiles": "C=C(C)[C@H]1CC=C(C)C(=O)C1", "activity change, negative = inhibition": "10.2%"}
{"smiles": "O=c1cc(-c2ccc(O)cc2)oc2cc(O[C@H]3OC(CO)C(O)C(O)C3O)cc(O)c12", "note": "(stereo partly specified)", "activity change, negative = inhibition": "-15.2%"}
{"biological_target": "Cytochrome P450 2D6 (Homo sapiens) (UniProt P10635)", "sequence (P10635 whole entry, looked up)": "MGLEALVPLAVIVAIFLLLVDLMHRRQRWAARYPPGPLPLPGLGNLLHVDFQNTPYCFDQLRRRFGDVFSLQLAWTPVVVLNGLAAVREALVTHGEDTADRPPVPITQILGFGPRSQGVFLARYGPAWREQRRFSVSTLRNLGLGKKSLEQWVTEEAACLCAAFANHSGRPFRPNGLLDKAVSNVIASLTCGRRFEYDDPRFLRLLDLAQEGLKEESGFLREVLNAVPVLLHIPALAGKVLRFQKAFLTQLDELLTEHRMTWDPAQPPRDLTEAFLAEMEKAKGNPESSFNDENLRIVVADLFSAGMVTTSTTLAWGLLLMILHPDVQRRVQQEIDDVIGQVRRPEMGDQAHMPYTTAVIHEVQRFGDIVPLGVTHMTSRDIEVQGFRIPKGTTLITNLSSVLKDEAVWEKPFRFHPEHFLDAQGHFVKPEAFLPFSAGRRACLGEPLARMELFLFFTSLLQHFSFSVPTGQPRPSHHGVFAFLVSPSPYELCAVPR", "assay": "qHTS for inhibitors of CYP2D6 against the NCATS DSHEA and TCM libraries (AID 1919972); also: potency is read from the fitted curve at half-maximal effect; as to activity change, negative = inhibition: % is scaled to controls: 0 for no effect and ±100 for the full control effect", "conditions": "CYP2D6 enzymatic inhibition, luminescence qHTS; series mostly up to 34.1 µM; activity change, negative = inhibition: at the top concentration", "how_it_was_run": "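CYP2D6 enzyme with pro-luciferin substrate in manufacturer buffer (typically 100 mM KPO4), preincubated 15 min RT with substances (most at 19.5 nM upward); NADPH regeneration system (1x) started 30–45 min RT reaction; P450-Glo luminescence read after 30 min; quinidine as intraplate control.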"}
{"smiles": "COc1ccc2ccc(=O)oc2c1", "activity change, negative = inhibition": "0.287% [at 58.3 µM]"}
{"smiles": "NC(Cc1c[nH]c2ccccc12)C(=O)O", "note": "(stereo unspecified)", "activity change, negative = inhibition": "-25.3%"}
{"smiles": "O=C(/C=C/c1ccc(O)c(O)c1)OC(Cc1ccc(O)c(O)c1)C(=O)O", "note": "(stereo unspecified)", "activity change, negative = inhibition": "-3.46%"}
{"smiles": "O=c1ccc2ccc(O)cc2o1", "activity change, negative = inhibition": "-16.9%"}
{"smiles": "COC(=O)C1=CO[C@@H](C)[C@H]2CN3CCc4c([nH]c5ccccc45)[C@@H]3C[C@H]12", "Potency": "39.8 nM (active)"}
{"smiles": "C=C(C)[C@H]1CC=C(C)C(=O)C1", "activity change, negative = inhibition": "2.99%"}
{"smiles": "C=C[C@](C)(O)CCC=C(C)C", "activity change, negative = inhibition": "-11.7%"}
{"smiles": "O=c1cc(-c2ccc(O)cc2)oc2cc(O[C@H]3OC(CO)C(O)C(O)C3O)cc(O)c12", "note": "(stereo partly specified)", "activity change, negative = inhibition": "1.12%"}
